Measurements published in paper PMC4336329 (PLoS ONE, 2015).
Out of some 310,000 compounds screened, about 14,000 (4.5%) showed an effect of 50% or more. Effects have a minus sign here. The sample as a whole holds a higher share of strong results than the screen did.

biological target: human ether-à-go-go-related gene (hERG) potassium channel (human, UniProt Q12809); assay: primary screen, population patch clamp on CHO cells stably expressing hERG; higher = less effect of the substance
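Also: peak tail current of the secondary pulse compared with the same well before compound.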

Sequence of human ether-à-go-go-related gene (hERG) potassium channel (Q12809 whole entry, looked up): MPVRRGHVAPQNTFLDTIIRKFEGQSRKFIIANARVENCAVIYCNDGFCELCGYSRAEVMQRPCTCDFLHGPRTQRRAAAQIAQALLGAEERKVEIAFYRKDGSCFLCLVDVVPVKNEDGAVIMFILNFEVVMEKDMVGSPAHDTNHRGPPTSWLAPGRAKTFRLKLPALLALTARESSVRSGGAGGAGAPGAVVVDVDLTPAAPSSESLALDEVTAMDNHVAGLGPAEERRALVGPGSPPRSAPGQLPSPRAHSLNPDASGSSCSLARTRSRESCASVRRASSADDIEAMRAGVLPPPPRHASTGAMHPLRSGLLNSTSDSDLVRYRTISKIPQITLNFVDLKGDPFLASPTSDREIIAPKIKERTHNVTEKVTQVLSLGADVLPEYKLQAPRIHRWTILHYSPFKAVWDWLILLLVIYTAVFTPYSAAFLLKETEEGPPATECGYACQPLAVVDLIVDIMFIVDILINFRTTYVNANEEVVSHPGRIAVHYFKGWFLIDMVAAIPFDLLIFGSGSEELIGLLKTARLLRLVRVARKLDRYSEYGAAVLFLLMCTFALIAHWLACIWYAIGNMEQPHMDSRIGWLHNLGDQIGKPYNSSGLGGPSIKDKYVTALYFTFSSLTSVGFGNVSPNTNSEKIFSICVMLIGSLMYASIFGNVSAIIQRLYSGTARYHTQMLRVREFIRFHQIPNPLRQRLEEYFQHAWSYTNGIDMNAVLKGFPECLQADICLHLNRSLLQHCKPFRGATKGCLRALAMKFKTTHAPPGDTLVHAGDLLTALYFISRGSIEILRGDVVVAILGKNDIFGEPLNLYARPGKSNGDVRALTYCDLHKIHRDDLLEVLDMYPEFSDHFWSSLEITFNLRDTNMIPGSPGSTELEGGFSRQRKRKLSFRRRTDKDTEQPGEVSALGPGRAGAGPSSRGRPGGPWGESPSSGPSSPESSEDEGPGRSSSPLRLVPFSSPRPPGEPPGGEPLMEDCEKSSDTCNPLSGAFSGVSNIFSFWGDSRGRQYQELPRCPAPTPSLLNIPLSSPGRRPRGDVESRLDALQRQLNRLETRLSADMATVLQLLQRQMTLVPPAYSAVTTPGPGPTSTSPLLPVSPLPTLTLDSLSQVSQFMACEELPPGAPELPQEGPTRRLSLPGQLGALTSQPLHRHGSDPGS

SMILES	hERG current change (%, negative = inhibition) at 10uM [%]
CC(=O)Nc1cc(-c2nn(CC(=O)N3CCCCC3)c(=O)c3ccccc23)ccc1N1CCOCC1	2.8
CC(C)(C)CN1CCN(CC#Cc2ccccc2)CC1CCO (centres unmarked)	0.803
COc1ccccc1NC(=O)Nc1nn(C)c2cccc(OC)c12	2.03
O=C(COc1ncnc2ccc(Br)cc12)NC1CCCC1	2.91
COc1cc2c(-c3ccc4[nH]ccc4c3)c(-c3ccc(C#N)cc3)oc(=O)c2cc1OC	20.9
Cc1cccc(NC(=O)COc2ccccc2C(=O)NC(C)c2ccccc2)c1 (centres unmarked)	-8.56
Cc1c(C=O)c2ccccc2n1CC(=O)NCc1ccc2c(c1)OCO2	21.8
COC(=O)c1cc2occc2n1Cc1ccc(Cl)cc1	9.68
OCCC1CN(Cc2cccc(F)c2F)CCN1CCc1ccccc1 (centres unmarked)	-55.3
Cc1cccc(NC(=O)CSCC(=O)Nc2ccccc2N2CCCC2)c1	-90
CC(C)CCCC(C)NC(=O)c1cc(S(=O)(=O)N2CCCCC2)ccc1N1CCOCC1 (centres unmarked)	-36.8
CCN(C1CCS(=O)(=O)C1)S(=O)(=O)c1cccs1 (centres unmarked)	14.8
CCn1cc(CN2CCC(n3nccc3NC(=O)C3CCCC3)CC2)cn1	-6.15
O=C(O)c1ccc(NS(=O)(=O)c2ccc(N3CCCC3)c([N+](=O)[O-])c2)cc1	11.3
Cc1nc2ccccc2nc1N1CCOCC1	5.42
COc1ccc(OC)c(S(=O)(=O)N/N=C(/C)c2c[nH]c3ccccc23)c1	14.1
FC(F)(F)c1cc(-c2ccc(Cl)cc2)nc2ncnn12	-16.2
O=C(CCC(=O)Nc1ccc(F)cc1)N/N=C/c1cccnc1	17.8
O=S(=O)(c1ccccc1)N1CCN(c2cc(-c3ccccc3)nc3ncnn23)CC1	-11.8
O=[N+]([O-])c1cccc(N(CC(O)CN2CCCC2)S(=O)(=O)c2ccccc2)c1 (centres unmarked)	-62.4

SMILES	hERG current change (%, negative = inhibition) at 10uM [%]
O=C(Nc1cccc(-n2cccn2)c1)C1CCCN(Cc2cccc(F)c2F)C1 (centres unmarked)	-17.8
CC(=O)c1ccc(N(CC(=O)NC2CCCC2)C(=O)c2csnn2)cc1	13.8
COc1ccc(CN2CCN(C(=O)COc3ccc4ccccc4c3)CC2)c(OC)c1	-52.6
COc1cc(-c2csc(N3CCOCC3)n2)cc(OC)c1OC	13.3
Cc1ccc2nc(C3CCN(CC(=O)Nc4ccc5c(c4)OCCO5)CC3)[nH]c2c1	-50.6
O=C(c1ccccc1F)N1CCCC(C(=O)N2CCc3ccccc3C2)C1 (centres unmarked)	-8.64
Nn1cnnc1SCC(=O)Nc1ccc(C2CCCCC2)cc1	12.5
CC1CCCCN1C(=O)CCc1nnc(Cc2c[nH]c3ccccc23)o1 (centres unmarked)	4.94
O=C(CCc1nc2ccccc2c(=O)[nH]1)N1CCN(S(=O)(=O)c2ccccc2Br)CC1	-51.3
COc1cccc(/C=N/NC(=O)c2nnn(-c3nonc3N)c2C(C)C)c1	11.4
COc1ccccc1N1CCN(CCN(C(=O)c2ccc(F)cc2)c2ccccn2)CC1.Cl	-78.8
CCCCN(CCCC)CC(O)COc1ccccc1C(=O)Nc1ccccc1 (centres unmarked)	-98.7
O=C(CSc1ccc2nnc(-c3ccccn3)n2n1)NCc1ccc2c(c1)OCO2	-74.4
O=C(CNc1ccc2c(c1)OCO2)N/N=C\c1ccccc1Cl	3.98
O=C(Nc1ccc(F)cc1F)NC1CCN(S(=O)(=O)c2ccc(F)cc2)CC1	9.78
O=C(NC1CCCN(Cc2ccc(Cl)cc2)C1)C1CCC1 (centres unmarked)	-13.6
O=C1c2ccccc2C(=O)N1n1c(=O)[nH]c2ccccc2c1=O	14.9
CC(C)Oc1ccc(C(CC(=O)O)NC(=O)Cc2ccc(Cl)cc2)cc1 (centres unmarked)	24.8
CC(C)(CN1CCNCC1)NS(=O)(=O)c1ccc(Cl)cc1	-60.3
O=C(CN1CCN(S(=O)(=O)N2CCCCCC2)CC1)Nc1ccc(F)cc1	-74.9

SMILES	hERG current change (%, negative = inhibition) at 10uM [%]
C=CCn1c(SCn2nnc3ccccc3c2=O)nc2scc(-c3cccs3)c2c1=O	-5.21
CCN1C(N(C)C)=NC[C@@H]1Cc1ccccc1	-1.57
CCOC(=O)N/N=C/C=C/c1ccccc1	1.98
CO/N=C/c1cn(-c2ccc(Cl)cc2)nn1	-2.53
CCn1c(CCCNC(=O)c2ccc(F)cc2)nc2ccccc21	-41.3
O=C1CSC(c2cccnc2)N1c1ccccc1 (centres unmarked)	13
O=C(Nc1ccccc1C(=O)NCCCN1CCOCC1)c1cccc([N+](=O)[O-])c1	-52.7
COC(=O)c1sccc1NC(=O)c1cc(C)on1	4.01
Cc1ccccc1NC(=O)C1C2CCCCC21 (centres unmarked)	6.99
O=c1[nH]c(CSc2nnc(-c3ccncc3)n2Cc2ccco2)nc2ccccc12	-58.2
CCCCN(C)Cc1c(C)[nH]c2ccc(OCC)cc2c1=O	-39.9
COc1ccc(CCNC(=O)C2CCN(S(=O)(=O)c3c(C)noc3C)CC2)cc1OC	-16.9
CC1CC(C)CN(S(=O)(=O)c2ccc(Oc3ccc([N+](=O)[O-])cc3)cc2)C1 (centres unmarked)	-9.72
CCc1nn(CC(=O)NCCCN2CCN(C)CC2)c(=O)c2cc3sc(C)cc3n12	14.8
COC(=O)c1sccc1-n1cccc1C(=O)C(=O)N1CCOCC1	-78.3
COc1ccccc1NC(=O)N(CCN1CCOCC1)Cc1cc2cc(C)cc(C)c2[nH]c1=O	-33.2
O=C1C2CCCN2C(=O)N1CCCCN1CCN(c2ccccc2)CC1 (centres unmarked)	-21.6
CC(C)(C)C(=O)Oc1cccc(Nc2ncnc3ccccc23)c1	9.76
COc1cc(NC(=O)c2cc3ccccc3o2)c(OC)cc1Cl	16.3
